In PubChem BioAssay (EPA / NIEHS):
Results filed as inconclusive are left out. The source holds several records for some structures; these can differ, active in one and inactive in another. The source made the active and inactive calls. Rule for the calls, unless noted: active = hit-call score of the fitted dose curve at least 0.9, where 1 is the maximum; inconclusive = response in the unintended direction; inactive = score below 0.9.

How the values were obtained:
[1] = biological target: Estrogen-related receptor gamma (Homo sapiens) (UniProt P62508); experiment: ATG_ERRg_TRANS: Attagene TRANS-FACTORIAL HepG2 Assay for human Estrogen-Related Receptor gamma (ERRg) (AID 2282977); settings: HepG2 Attagene TRANS reporter, ERRg transactivation;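 note: hits increase reporter signal over DMSO so potencies reflect activators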
Procedure, shortened: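 Induction of reporter transcripts through a chimeric NR-Gal4 protein is quantified in transfected human HepG2 liver cells after 24 h chemical exposure, using RT-PCR with capillary electrophoresis detection and DMSO as baseline.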

[2] = BSK_3C_TissueFactor: BioMAP Diversity Plus: 3C Assay for Tissue Factor Biomarker Activity (AID 2282997; active = hit-call score of the fitted dose curve at least 0.9, where 1 is the maximum; inactive = score below 0.9); settings: BioMAP 3C HUVEC, tissue factor biomarker readout; actives raise or lower the signal
Procedure, shortened: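 Tissue Factor measured by ELISA, 24 h after treatment of primary HUVEC in the BioMAP 3C setting.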

[3] = BSK_3C_uPAR: BioMAP Diversity Plus: 3C Assay for Urokinase-type plasminogen activator receptor (uPAR) Biomarker Activity (AID 2282998; active = hit-call score of the fitted dose curve at least 0.9, where 1 is the maximum; inactive = score below 0.9); settings: BioMAP 3C HUVEC, uPAR biomarker ELISA; actives raise or lower the signal
Procedure, shortened: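 Primary human umbilical vein endothelial cells, 3C system; surface uPAR measured by ELISA 24 h after dosing. Cytotoxicity via SRB total protein in parallel cultures; bidirectional fit against DMSO.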

[4] = BSK_4H_Eotaxin3: BioMAP Diversity Plus: 4H Assay for Eotaxin 3 Biomarker Activity (AID 2283000; active = hit-call score of the fitted dose curve at least 0.9, where 1 is the maximum; inactive = score below 0.9); settings: primary human endothelial cells (HUVEC); actives raise or lower the signal
Procedure, shortened: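 Eotaxin-3 (CCL26) levels were measured by ELISA in HUVEC primary cultures 24 h post-dosing. Gain or loss of signal was fitted in both directions, with DMSO serving as baseline and negative control.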

[5] = read-out: Interleukin-1 alpha (IL1a), IL1A (gene 3552); experiment: BSK_BE3C_IL1a: BioMAP Diversity Plus: BE3C Assay for Interleukin-1 alpha (IL1a) Biomarker Activity (AID 2283016; active = hit-call score of the fitted dose curve at least 0.9, where 1 is the maximum; inactive = score below 0.9); settings: primary human bronchial epithelial cells; actives raise or lower the signal
Procedure, shortened: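 Signal from IL-1a ELISA, taken 24 h after chemical dosing of human bronchial epithelial cells, is compared with DMSO as baseline using bidirectional curve fitting.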

[6] = read-out: Monocyte Chemoattractant Protein-1 (MCP1), CCL2 (gene 6347); experiment: BSK_3C_MCP1: BioMAP Diversity Plus: 3C Assay for Monocyte Chemoattractant Protein-1 (MCP1) Biomarker Activity (AID 2283017; active = hit-call score of the fitted dose curve at least 0.9, where 1 is the maximum; inactive = score below 0.9); settings: primary human endothelial cells (HUVEC); actives raise or lower the signal
Procedure, shortened: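 Human umbilical vein endothelial cells (3C system) exposed to chemicals for 24 h; MCP-1 quantified by ELISA against the DMSO baseline with bidirectional fitting, and parallel SRB staining used to assess cytotoxicity.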

[7] = read-out: Monocyte Chemoattractant Protein-1 (MCP1), CCL2 (gene 6347); experiment: BSK_4H_MCP1: BioMAP Diversity Plus: 4H Assay for Monocyte Chemoattractant Protein-1 (MCP1) Biomarker Activity (AID 2283018; active = hit-call score of the fitted dose curve at least 0.9, where 1 is the maximum; inactive = score below 0.9); settings: primary human endothelial cells (HUVEC); actives raise or lower the signal
Procedure, shortened: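 Endothelial cells from umbilical vein were treated with test chemical, then after 24 h MCP-1 levels were quantified by ELISA; endpoint values came from bidirectional fitting with DMSO as baseline of activity.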

[8] = read-out: Interleukin-1 alpha (IL1a), IL1A (gene 3552); experiment: BSK_LPS_IL1a: BioMAP Diversity Plus: LPS Assay for Interleukin-1 alpha (IL1a) Biomarker Activity (AID 2283080; active = hit-call score of the fitted dose curve at least 0.9, where 1 is the maximum; inactive = score below 0.9); settings: primary human HUVEC with PBMC; actives raise or lower the signal
Procedure, shortened: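 Human umbilical vein endothelial cells co-cultured with PBMC and stimulated with LPS; IL-1a measured by ELISA 24 h after dosing. Bidirectional fitting against DMSO; cytotoxicity checked by SRB staining in parallel cultures.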

[9] = BSK_LPS_PGE2: BioMAP Diversity Plus: LPS Assay for Prostaglandin E2 (PGE2) Biomarker Activity (AID 2283082; active = hit-call score of the fitted dose curve at least 0.9, where 1 is the maximum; inactive = score below 0.9); settings: primary human HUVEC with PBMC; actives raise or lower the signal
Procedure, shortened: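 Compounds were added to the LPS co-culture of endothelium and PBMC, and PGE2 was measured by ELISA after 24 h. Responses in either direction were fitted with DMSO as baseline.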

[10] = biological target: Retinoic acid receptor RXR-alpha (Homo sapiens) (UniProt P19793); experiment: OT_NURR1_NURR1RXRa_0480: Odyssey Thera (OT) 8-hour HEK293T Protein Complementation Assay for Nurr1/retinoid X receptor (RXR) (AID 2283385)
Procedure, shortened: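 Interaction of bait and prey reconstitutes a functional reporter, whose fluorescence was measured in HEK293T cells dosed with compound for 8 hours. Signal gain relative to DMSO defined the single endpoint.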

[11] = biological target: Retinoic acid receptor RXR-alpha (Homo sapiens) (UniProt P19793); experiment: OT_NURR1_NURR1RXRa_1440: Odyssey Thera (OT) 24-hour HEK293T Protein Complementation Assay for Nurr1/retinoid X receptor (RXR) (AID 2283386)
Procedure, shortened: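 Steps: fragment-tagged Nurr1 and RXRα expressed in HEK293T; compounds added; after 24 h, complemented reporter quantified by fluorescence intensity; signal increase over DMSO fitted as the single endpoint.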

[12] = biological target: Peroxisome proliferator-activated receptor gamma (Homo sapiens) (UniProt P37231); experiment: OT_PPARg_PPARgSRC1_0480: Odyssey Thera (OT) 8-hour Protein-Complementation Assay for Peroxisome Proliferator-activated Receptor Gamma / SRC-1 Co-activator (AID 2283387)
Procedure, shortened: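 Read-out: 488 nm N/C fluorescence ratio from complemented Venus YFP fragments, ≥350 cells per image, gain-of-signal fitted against DMSO baseline. Fusions of PPARg/SRC-1 with IFP1/IFP2 expressed transiently in HEK293T; compounds applied 8 h.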

[13] = biological target: Peroxisome proliferator-activated receptor gamma (Homo sapiens) (UniProt P37231); experiment: OT_PPARg_PPARgSRC1_1440: Odyssey Thera (OT) 24-hour Protein-Complementation Assay for Peroxisome Proliferator-activated Receptor Gamma/ SRC-1 Co-activator (AID 2283388)
Procedure, shortened: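 HEK293T transiently transfected with PPARg/SRC-1 split-Venus YFP fusions 48 h before dosing, then treated 24 h at 37C. Fixed cells imaged; nuclear/cytoplasmic 488 nm fluorescence ratio, gain of signal versus DMSO.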

[14] = ACEA_AR_agonist_AUC_viability: ACEA Biosciences xCELLigence Real-Time Cell Analysis on Androgen Receptor Agonism for Viability (AID 2283775);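 for AC50: viability read 80 hours after compound addition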
Procedure, shortened: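 22Rv1 cells; impedance growth kinetics; 8-pt 1:4 dilutions from 100 uM top final, ≤0.5% DMSO; n = 2; 80 h read; AUC viability, loss-of-signal vs DMSO.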

[15] = ACEA_AR_antagonist_AUC_viability: ACEA Biosciences xCELLigence Real-Time Cell Analysis on Androgen Receptor Antagonism for Viability (AID 2283776);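 note: 22Rv1 human prostate cancer cells growing on impedance electrode plates; area under impedance growth curve at 80 h after dosing as viability; hits lower the growth signal relative to DMSO meaning cytotoxicity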
Procedure, shortened: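 Real-time electrical impedance tracks 22Rv1 proliferation after continuous compound exposure (top 100 uM final, 1:4 steps, 8 concentrations). The 80 h area-under-curve serves as the cytotoxicity readout relative to DMSO.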

[16] = CCTE_Harrill_HTTr_Apoptosis_MCF7: CCTE's 6-hour Apoptosis Assessment for the High-Throughput Transcriptomics (HTTr) Platform, in MCF-7 cells cultured in DMEM + 10% fetal bovine serum, Harrill Lab (AID 2284011; active = hit-call score of the fitted dose curve at least 0.9, where 1 is the maximum; inactive = score below 0.9)
Procedure, shortened: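 MCF-7 cells in DMEM + 10% FBS exposed 6 h to chemicals over an eight-point dilution series. Caspase-3/7 activation imaged by high-content CellEvent Green staining; fitted bidirectionally versus DMSO.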

[17] = CCTE_Harrill_HTTr_CellCount_MCF7: CCTE's Cell Proliferation Assessment for the High-Throughput Transcriptomics (HTTr) Platform, Harrill Lab (AID 2284012);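 note: cells exposed to compound for six hours; intended direction is loss of nuclei count meaning fewer cells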
Procedure, shortened: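 Cell count served as viability reporter: loss of Hoechst-stained nuclei, counted by high content imaging, marks decreased growth or survival. Exposure was 6 h in MCF-7 cells across eight concentrations, with DMSO as baseline.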

[18] = biological target: human Retinoid X Receptor beta (RXRb), RXRB (gene 6257) (UniProt P28702); experiment: ATG_RXRb_TRANS: Attagene TRANS-FACTORIAL HepG2 Assay for human Retinoid X Receptor beta (RXRb) (AID 2283013)
Procedure, shortened: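 Chimeric receptor-Gal4 activity was assessed in transiently transfected human HepG2 cells after 24 h exposure. Transcripts from GAL4-UAS reporters were quantified by fluorescent RT-PCR and capillary electrophoresis, with DMSO as negative control and baseline.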

[19] = biological target: Nuclear receptor subfamily 4 group A member 2 (Homo sapiens) (UniProt P43354); experiment: ATG_NURR1_TRANS: Attagene TRANS-FACTORIAL HepG2 Assay for human Nuclear Receptor Related Protein 1 (NURR1) (AID 2282985); settings: HepG2 Attagene TRANS reporter, mRNA readout
Procedure, shortened: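 Reporter transcript induction, measured by RT-PCR with fluorescent labelling, HpaI digestion and capillary electrophoresis, after 24 hr dosing of human HepG2 cells transiently expressing an exogenous NR-Gal4 fusion with GAL4-UAS-driven reporters; DMSO as baseline.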

Measured: AC50

Nuclear receptor subfamily 4 group A member 2 (Homo sapiens), sequence (P43354 whole entry, looked up, the tested form may be a part): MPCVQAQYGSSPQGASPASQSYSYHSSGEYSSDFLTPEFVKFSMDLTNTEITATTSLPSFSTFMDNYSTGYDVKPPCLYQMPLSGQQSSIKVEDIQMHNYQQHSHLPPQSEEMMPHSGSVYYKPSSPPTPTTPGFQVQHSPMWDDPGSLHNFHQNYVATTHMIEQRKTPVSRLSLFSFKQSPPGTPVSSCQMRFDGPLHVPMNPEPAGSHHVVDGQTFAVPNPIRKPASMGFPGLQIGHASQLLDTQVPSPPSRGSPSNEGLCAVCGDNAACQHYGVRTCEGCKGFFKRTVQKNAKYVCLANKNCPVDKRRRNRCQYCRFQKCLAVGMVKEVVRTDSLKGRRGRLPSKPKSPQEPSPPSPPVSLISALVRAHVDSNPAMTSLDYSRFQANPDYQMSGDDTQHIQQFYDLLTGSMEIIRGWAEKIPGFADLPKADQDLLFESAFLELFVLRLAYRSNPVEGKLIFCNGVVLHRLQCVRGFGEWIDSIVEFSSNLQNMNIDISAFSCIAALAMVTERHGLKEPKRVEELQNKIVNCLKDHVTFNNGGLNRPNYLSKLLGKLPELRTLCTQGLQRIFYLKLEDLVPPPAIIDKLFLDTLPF
Peroxisome proliferator-activated receptor gamma (Homo sapiens), sequence (P37231 whole entry, looked up, the tested form may be a part): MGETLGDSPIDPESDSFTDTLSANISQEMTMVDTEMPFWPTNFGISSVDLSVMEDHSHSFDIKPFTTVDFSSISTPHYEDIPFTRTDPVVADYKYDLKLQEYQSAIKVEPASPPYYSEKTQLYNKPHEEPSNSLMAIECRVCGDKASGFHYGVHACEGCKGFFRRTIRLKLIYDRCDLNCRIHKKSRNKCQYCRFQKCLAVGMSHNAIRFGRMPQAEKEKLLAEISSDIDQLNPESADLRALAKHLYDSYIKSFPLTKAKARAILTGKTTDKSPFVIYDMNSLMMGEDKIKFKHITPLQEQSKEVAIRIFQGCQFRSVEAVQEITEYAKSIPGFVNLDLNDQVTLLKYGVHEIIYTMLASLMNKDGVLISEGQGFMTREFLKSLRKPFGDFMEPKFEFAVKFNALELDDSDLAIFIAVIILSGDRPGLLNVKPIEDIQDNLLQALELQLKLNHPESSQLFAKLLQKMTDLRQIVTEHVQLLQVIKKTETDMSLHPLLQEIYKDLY
Estrogen-related receptor gamma (Homo sapiens), sequence (P62508 whole entry, looked up, the tested form may be a part): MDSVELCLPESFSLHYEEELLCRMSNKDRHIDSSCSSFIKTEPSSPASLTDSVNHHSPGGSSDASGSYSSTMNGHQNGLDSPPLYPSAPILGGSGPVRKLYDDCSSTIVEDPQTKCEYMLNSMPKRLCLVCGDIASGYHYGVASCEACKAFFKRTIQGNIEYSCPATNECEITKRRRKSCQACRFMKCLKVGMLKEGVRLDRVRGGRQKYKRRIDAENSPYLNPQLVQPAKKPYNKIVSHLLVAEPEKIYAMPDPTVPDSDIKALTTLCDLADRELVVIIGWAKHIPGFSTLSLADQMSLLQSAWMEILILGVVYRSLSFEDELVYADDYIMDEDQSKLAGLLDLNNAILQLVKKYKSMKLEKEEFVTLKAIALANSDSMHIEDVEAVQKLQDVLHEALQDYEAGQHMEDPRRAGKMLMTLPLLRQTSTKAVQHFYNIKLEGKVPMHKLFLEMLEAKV
Retinoic acid receptor RXR-alpha (Homo sapiens), sequence (P19793 whole entry, looked up, the tested form may be a part): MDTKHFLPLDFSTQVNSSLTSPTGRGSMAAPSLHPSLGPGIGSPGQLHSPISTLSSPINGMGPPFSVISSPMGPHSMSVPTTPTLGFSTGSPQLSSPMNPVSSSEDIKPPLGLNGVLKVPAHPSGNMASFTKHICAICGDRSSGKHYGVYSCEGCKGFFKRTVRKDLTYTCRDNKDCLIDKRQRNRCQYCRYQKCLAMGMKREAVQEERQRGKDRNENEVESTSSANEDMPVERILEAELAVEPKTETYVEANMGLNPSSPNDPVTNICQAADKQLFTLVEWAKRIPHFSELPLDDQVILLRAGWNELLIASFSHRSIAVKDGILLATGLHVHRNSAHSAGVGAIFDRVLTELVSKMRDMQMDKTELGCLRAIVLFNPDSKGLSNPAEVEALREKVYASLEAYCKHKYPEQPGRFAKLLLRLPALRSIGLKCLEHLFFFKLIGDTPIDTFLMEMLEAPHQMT
human Retinoid X Receptor beta (RXRb), RXRB (gene 6257), sequence (P28702 whole entry, looked up, the tested form may be a part): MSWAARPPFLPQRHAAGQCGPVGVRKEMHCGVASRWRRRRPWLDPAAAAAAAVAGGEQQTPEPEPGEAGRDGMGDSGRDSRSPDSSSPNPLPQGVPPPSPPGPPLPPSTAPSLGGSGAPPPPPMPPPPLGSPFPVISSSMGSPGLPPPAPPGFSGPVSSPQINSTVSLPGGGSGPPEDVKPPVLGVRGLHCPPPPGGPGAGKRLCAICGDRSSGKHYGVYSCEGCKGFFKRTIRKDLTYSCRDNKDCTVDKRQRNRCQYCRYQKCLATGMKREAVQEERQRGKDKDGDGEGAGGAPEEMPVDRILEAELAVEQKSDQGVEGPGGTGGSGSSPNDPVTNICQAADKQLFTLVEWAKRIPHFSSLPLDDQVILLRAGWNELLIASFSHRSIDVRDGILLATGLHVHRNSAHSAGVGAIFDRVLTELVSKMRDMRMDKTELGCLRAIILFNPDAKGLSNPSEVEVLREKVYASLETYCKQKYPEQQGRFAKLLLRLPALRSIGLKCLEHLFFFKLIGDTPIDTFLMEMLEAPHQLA

C=CC(=O)OCC(CC)CCCC (centres undefined)
active: [2] 28.9 µM | [6] 20 µM | [14] 4.45 µM
inactive: [1] | [3] | [4] | [5] | [7] | [8] | [9] | [10] | [11] | [12] | [13] | [15] | [16] | [17]

Cc1ccccc1CCl
inactive: [1] | [18]

O=[N+]([O-])O
active: [4] 0.433 µM
inactive: [2] | [3] | [4] | [5] | [6] | [7] | [8] | [9] | [10] | [11] | [12] | [13] | [14] | [15] | [16] | [17]

[CH3][Sn]([CH3])([Cl])[Cl]
inactive: [1] | [19] | [18] | [10] | [12] | [13] | [14] | [15]
active: [11] 82.1 µM

Nc1c(Cl)c(Cl)c(Cl)c(Cl)c1Cl
active: [18] 28.6 µM

Cc1ccc(N(SC(F)(Cl)Cl)S(=O)(=O)N(C)C)cc1
inactive: [1] | [16] | [17]

O=[N+]([O-])O.O=[N+]([O-])O.[Cd]
inactive: [19]

C#CC1(O)CCCCC1
inactive: [1] | [19]

CCC(=O)c1ccc(Cl)cc1
inactive: [18] | [10] | [11] | [12] | [13] | [14]

O=[N+]([O-])c1cc([N+](=O)[O-])c2ccccc2c1
inactive: [1]

CN(C)N
inactive: [10] | [12] | [13] | [14] | [15] | [17]

O=c1[nH]c(Cl)c(Cl)cc1Cl
inactive: [1] | [2] | [3] | [4] | [18] | [5] | [6] | [7] | [8] | [9] | [16] | [17]

CN(C)C(=O)C(c1ccccc1)c1ccccc1
inactive: [18] | [10] | [11] | [12] | [13] | [14] | [15] | [16] | [17]

CCOP(O)OCC
inactive: [19] | [11] | [12] | [13] | [14]

CCc1cccc(C)c1N(C(=O)CCl)[C@@H](C)COC
inactive: [10] | [12] | [13] | [14] | [15] | [16] | [17]

CCOP(=O)(OCC)OCC
inactive: [1] | [18] | [10] | [12] | [13] | [14]

Cc1ccc(OP(=O)(Oc2ccc(C)cc2)Oc2ccc(C)cc2)cc1 (tested in a mixture with another compound)
inactive: [2] | [3] | [4] | [5] | [9] | [11] | [12] | [13] | [16] | [17]
active: [6] 20 µM | [7] 2.31 µM | [8] 4.74 µM | [10] 15.5 µM

C=CC(=O)OC
inactive: [19]

CCCCCCC1CCOC1=O (centres undefined)
inactive: [1]

CC(C)C#N
inactive: [12] | [13] | [14] | [15]

C=CCc1ccc(OC(=O)Cc2ccccc2)c(OC)c1
inactive: [18]

CN1C(=O)CCS(=O)(=O)C1c1ccc(Cl)cc1 (centres undefined)
inactive: [16] | [17]

CC1CCCC1.[C-]#[O+].[C-]#[O+].[C-]#[O+].[Mn]
inactive: [10] | [11] | [12] | [13] | [14]

Oc1cc(Cl)ccc1Cl
inactive: [2] | [3] | [4] | [5] | [6] | [7] | [8] | [9] | [11] | [12] | [13] | [15] | [17]

CCOC(=O)NC(=S)Nc1ccccc1NC(=S)NC(=O)OCC
active: [15] 4.35 µM
inactive: [1] | [19] | [12] | [13] | [17]

Nc1ccc(-c2ccc(N)c(N)c2)cc1N
active: [2] 5.26 µM | [7] 20 µM
inactive: [3] | [4] | [5] | [6] | [8] | [9]
